# Measured values published in the supplement of paper PMC6607015.
# Counter-ions that a name gives are not always drawn.
# Columns and labels:
# Conditions in all cases: compound concentration in added solution (µM; 5 µl added to 20 µl cells): 10; 18 h
# [1] = test system: A431; test: LBPA endosome anti-LBPA integrated intensity (sum per cell), Z-score; higher = more LBPA staining
# Method in brief: (§1)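 HeLa MZ or A431 cells were plated at 3,500 per well in 20 µl over 5 µl of 10 µM compound solution in duplicate 384-well imaging plates and fixed in 4% PFA after 18 h. Staining used the 6C4 anti-LBPA antibody, filipin, propidium iodide and CellTracker green, with four 20× images captured per well. MetaXpress segmentation measured integrated LBPA or filipin intensity per cell, across the whole cell or inside LBPA endosomes, and AcuityXpress normalised these into Z-scores.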
# [2] = test system: HeLa MZ; test: as above
# Method in brief: as §1
# [3] = test system: A431; test: whole-cell filipin (free cholesterol) integrated intensity, Z-score; higher = more cholesterol staining
# Method in brief: as §1
# [4] = test system: HeLa MZ; test: as above
# Method in brief: as §1
# [5] = test system: A431; test: filipin (cholesterol) integrated intensity within LBPA endosomes, Z-score; higher = more cholesterol in LBPA endosomes
# Method in brief: as §1
# [6] = test system: HeLa MZ; test: as above
# Method in brief: as §1
Compound,LBPA endosome anti-LBPA integrated intensity (z-score) [1],LBPA endosome anti-LBPA integrated intensity (z-score) [2],whole-cell filipin (z-score) [3],whole-cell filipin (z-score) [4],filipin (z-score) [5],filipin (z-score) [6]
C[C@H](CCC(=O)O)[C@H]1CC[C@H]2[C@@H]3CC[C@@H]4C[C@H](O)CC[C@]4(C)[C@H]3CC[C@]12C [Lithocholic acid],-0.507,-0.5,-0.232,0.929,-0.446,-0.289
COc1ccc(-c2ccc(=N)n(CCCC(=O)O)n2)cc1 [Gabazine bromide],-0.561,-0.0518,-0.811,-0.576,-0.574,-0.549
NC[C@@H]1O[C@H](O[C@H]2[C@@H](O)[C@H](O[C@@H]3[C@@H](O)[C@H](N)C[C@H](N)[C@H]3O[C@H]3O[C@H](CO)[C@@H](O)[C@H](O)[C@H]3N)O[C@@H]2CO)[C@H](N)[C@@H](O)[C@@H]1O [Paromomycin sulfate],-0.396,-0.465,-0.35,-0.208,-0.425,-0.447
C=CCOc1ccccc1OCC(O)CNC(C)C (centres undefined) [Oxprenolol hydrochloride],-0.0805,0.635,0.289,0.262,-0.232,-0.267
O=P(O)(O)C(Cl)(Cl)P(=O)(O)O [Clodronate],-0.576,-0.865,-0.177,-0.446,-0.541,-0.434
CC(C)Cn1cnc2c(N)nc3ccccc3c21 [Imiquimod],0.0371,0.531,0.233,0.058,-0.267,-0.158
OCc1cc(C(O)CNCCCCCCOCCCCc2ccccc2)ccc1O (centres undefined) [Salmeterol],2.65,2.85,3.59,2.48,1.61,2.18
CC(=O)Nc1c(I)c(C(=O)N[C@H]2C(O)O[C@H](CO)[C@@H](O)[C@@H]2O)c(I)c(N(C)C(C)=O)c1I (some centres undefined) [Metrizamide],-0.495,-0.295,-0.527,-0.9,-0.561,-0.597
CCN(CC)C(=O)/C(C#N)=C/c1cc(O)c(O)c([N+](=O)[O-])c1 [Entacapone],-0.554,-0.84,-0.719,0.0172,-0.479,-0.52
CC(C)(Oc1ccc(C2CC2(Cl)Cl)cc1)C(=O)O (centres undefined) [Ciprofibrate],-0.486,-0.255,-0.125,-0.278,-0.419,-0.482
CCCCc1oc2ccccc2c1C(=O)c1cc(I)c(OCCN(CC)CC)c(I)c1 [Amiodarone hydrochloride],1.78,0.0569,0.251,0.182,2.45,1.95
C[C@]12CC[C@@H]3c4ccc(O)cc4CC[C@H]3[C@@H]1CC[C@@H]2O [Estradiol-17 beta],-0.253,0.492,-0.4,-1.01,-0.426,-0.515
CCN(CC)CCNC(=O)c1ccc(N)cc1 [Procainamide hydrochloride],-0.492,0.0584,-0.628,0.713,-0.428,-0.159
N#Cc1ccc(C(c2ccc(C#N)cc2)n2cncn2)cc1 [Letrozole],-0.371,0.276,0.375,0.337,-0.552,-0.548
CSc1ccc2c(c1)C(N1CCN(C)CC1)Cc1ccccc1S2 (centres undefined) [Methiothepin maleate],3.25,1.9,0.963,0.218,3,2.66
CNC[C@H](O)[C@@H](O)[C@H](O)[C@H](O)CO [Meglumine],-0.671,-1.5,-0.386,-0.451,-0.555,-0.582
CNS(=O)(=O)Cc1ccc2[nH]cc(CCN(C)C)c2c1 [Sumatriptan succinate],-0.406,0.265,-0.574,-0.339,-0.423,-0.484
CC(=O)NC[C@H]1CN(c2ccc(N3CCOCC3)c(F)c2)C(=O)O1 [Linezolid],-0.619,-0.712,-0.597,-0.713,-0.583,-0.674
Cc1[nH]c(=O)c(C#N)cc1-c1ccncc1 [Milrinone],-0.393,0.29,-0.171,-0.0695,-0.351,-0.372
CC1(C)OC(=O)NC1=O [Dimethadione],-0.345,0.802,-0.303,-0.0416,-0.341,-0.341
C[C@H](O)C(=O)Nc1c(I)c(C(=O)NC(CO)CO)c(I)c(C(=O)NC(CO)CO)c1I [Iopamidol],-0.637,-1.5,-0.34,-0.1,-0.494,-0.379
CN1CC2c3ccccc3Oc3ccc(Cl)cc3C2C1 (centres undefined) [Asenapine maleate],2.13,2,0.865,-0.413,1.3,0.927
O=C(O)CCCC[C@@H]1SC[C@@H]2NC(=O)N[C@@H]21 [Biotin],-0.478,-0.782,-0.69,-0.491,-0.471,-0.52
Clc1ccc(COC(Cn2ccnc2)c2ccc(Cl)cc2Cl)c(Cl)c1 (centres undefined) [Miconazole],0.0492,1.55,0.107,0.176,-0.0467,0.514
